Sampled rows, rich in hits. Any-hit rate of the full collection: about 0.92%.
UGM FP inh = Mtb UDP-galactopyranose mutase inhibition; P9WIQ1; purified UGM, fluorescence polarization probe displacement; inhibition, % at 10 µM; 320,000 tested, 0.06% active; AID 504406; in the data active = inhibition above about 10%, passing the limit was not always enough; inconclusive = no clear call, values can overlap the other calls
Mtb hypoxia inh = Mtb hypoxia fluorescent reporter inhibition | fluorescence inhibition, % (concentration not given with the values) | AID 1159583 | M. tuberculosis hypoxia-regulated fluorescent reporter, fluorescence | 300,000 tested, 0.1% active; in the data active = fluorescence inhibition mostly above about 23%, no sharp cut-off; inactive = mostly below about 17%
RecA intein inh = Mtb RecA intein splicing inhibition | P9WHJ3 | cell-free RecA intein splicing, fluorescence | inhibition, % (test concentration not listed) | 290,000 tested, 0.75% active | AID 2221; in the data active = inhibition above about 30%; inconclusive = no clear call, values can overlap the other calls
FadD28 binding = inhibitors of Mycobacterium tuberculosis FadD28 bisubstrate binding. AID 588549. FadD28 bisubstrate probe binding, fluorescence polarization. inhibition, % at 12.5 µM. 360,000 tested, 0.22% active; in the data active = inhibition above about 8.5%, passing the limit was not always enough; inconclusive = no clear call, values can overlap the other calls
Mtb bLac sens = beta-lactam sensitization of Mtb H37Rv | M. tuberculosis H37Rv growth with meropenem, percent inhibition | inhibition, % at 25 µM | 330,000 tested, 0.27% active; call rule not given here;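 also: growth measured after seven days incubation then overnight dye step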
Rv3671c inh = Rv3671c (M. tuberculosis) protease inhibition. P9WHR9. inhibition, % at 5.96 µM. 320,000 tested, 0.048% active; in the data active = inhibition above about 38%;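 also: extracellular domain of Rv3671c used as enzyme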
Target sequence (P9WHR9 whole entry, looked up, the tested form may be a part): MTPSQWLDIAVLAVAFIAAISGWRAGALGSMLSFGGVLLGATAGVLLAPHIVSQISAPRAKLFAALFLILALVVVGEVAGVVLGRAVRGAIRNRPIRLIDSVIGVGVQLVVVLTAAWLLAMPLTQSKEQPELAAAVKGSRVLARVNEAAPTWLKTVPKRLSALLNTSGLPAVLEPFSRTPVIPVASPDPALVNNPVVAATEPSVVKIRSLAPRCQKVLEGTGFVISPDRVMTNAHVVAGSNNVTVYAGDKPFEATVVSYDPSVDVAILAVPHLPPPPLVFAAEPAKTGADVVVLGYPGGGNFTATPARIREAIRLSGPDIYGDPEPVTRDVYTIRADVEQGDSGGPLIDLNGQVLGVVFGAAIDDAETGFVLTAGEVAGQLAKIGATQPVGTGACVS
Numbers stand for hits.

Results for O=c1oc(-c2ccc(F)cc2)nc2ccsc12 ?
UGM FP inh: inactive; Mtb hypoxia inh: inactive; RecA intein inh: inactive; FadD28 binding: inactive; Mtb bLac sens: inactive; Rv3671c inh: inactive

How did O=c1oc(-c2ccccc2Cl)nc2ccsc12 do in these assays?
UGM FP inh: inactive; Mtb hypoxia inh: inactive; RecA intein inh: 35; FadD28 binding: inactive; Mtb bLac sens: inactive; Rv3671c inh: inactive

What do the screens show for `O=S(=O)(O)c1cc(O)c2ccc(Nc3ccccc3)cc2c1`?
Mtb hypoxia inh: inactive; FadD28 binding: 24.1

How did CCOC(=O)C1CCCN(c2ccc([N+](=O)[O-])c3nonc23)C1 (stereo not drawn) do in these assays?
Mtb hypoxia inh: inactive; RecA intein inh: inactive; FadD28 binding: 47

How did O=C(CCCN1C(=O)/C(=C/c2ccccc2)SC1=S)Nc1ccc(C(=O)O)c(O)c1 do in these assays?
UGM FP inh: inactive; RecA intein inh: 38; FadD28 binding: inactive; Mtb bLac sens: inactive; Rv3671c inh: inactive

How did Cc1ccc2nsnc2c1NS(=O)(=O)c1c(C)ccc2nsnc12 do in these assays?
UGM FP inh: inactive; Mtb hypoxia inh: inactive; RecA intein inh: 36; FadD28 binding: inactive; Mtb bLac sens: inactive; Rv3671c inh: inactive

Results for COc1cc(/C=C2/C(=N)N3C(=NC2=O)SN=C3S(C)(=O)=O)ccc1OC(=O)c1ccco1 ?
UGM FP inh: inactive; Mtb hypoxia inh: inactive; RecA intein inh: inactive; FadD28 binding: inactive; Mtb bLac sens: inactive; Rv3671c inh: inactive

How did CC(Nc1nc(-c2ccc(F)cc2)cs1)c1nc2cc(Cl)c(Cl)cc2n1CCCO (stereo not drawn) do in these assays?
UGM FP inh: inactive; Mtb hypoxia inh: inactive; RecA intein inh: inactive; FadD28 binding: inactive; Mtb bLac sens: inactive; Rv3671c inh: inactive

How did CCCc1nc2c(s1)CCc1onc(-c3cccc([N+](=O)[O-])c3)c1-2 do in these assays?
UGM FP inh: inactive; Mtb hypoxia inh: inactive; RecA intein inh: inactive; FadD28 binding: inactive; Mtb bLac sens: inactive; Rv3671c inh: inactive

How did C/C(CCN1CCc2nc(-c3ccccc3)c(-c3ccccc3)cc2C1)=N\O[C@@H](C)c1cc(-c2c(C)cc(C)cc2C)no1 do in these assays?
UGM FP inh: inactive; RecA intein inh: inactive; Mtb bLac sens: inactive; Rv3671c inh: inactive

How did COCCN(C(=O)CCC(=O)Nc1cc(C)on1)C(C(=O)NC1CCCC1)c1ccccc1C (stereo not drawn) do in these assays?
UGM FP inh: inactive; Mtb hypoxia inh: inactive; RecA intein inh: inactive; FadD28 binding: inactive; Mtb bLac sens: inactive; Rv3671c inh: inactive

What do the screens show for `CCCSC1=N/C(=C\C=C\c2ccco2)C(=O)S1`?
UGM FP inh: inactive; Mtb hypoxia inh: inactive; RecA intein inh: inactive; FadD28 binding: 15; Mtb bLac sens: inactive; Rv3671c inh: inactive

Results for COC(=O)c1ccc(NC(=S)NC2c3ccccc3CC2O)cc1 (stereo not drawn) ?
UGM FP inh: inactive; Mtb hypoxia inh: inactive; RecA intein inh: inactive; FadD28 binding: 22; Mtb bLac sens: inactive; Rv3671c inh: inactive

What do the screens show for `CS(=O)(=O)C1=NN2C(=N)/C(=C\c3ccc(OC(=O)c4ccco4)cc3)C(=O)N=C2S1`?
UGM FP inh: inactive; Mtb hypoxia inh: inactive; RecA intein inh: 36.8; FadD28 binding: inactive; Mtb bLac sens: inactive; Rv3671c inh: inactive

Results for Cc1ccc(C2CC(=O)NC(SCC(=O)Nc3nccs3)=C2C#N)cc1 (stereo not drawn) ?
UGM FP inh: inactive; RecA intein inh: inactive; FadD28 binding: 12; Mtb bLac sens: inactive; Rv3671c inh: inactive

What do the screens show for `CCCn1nc([N+](=O)[O-])c(C(C#N)c2nc3ccccc3o2)c(Cl)c1=O` (stereo not drawn)?
UGM FP inh: inactive; Mtb hypoxia inh: inactive; RecA intein inh: inactive; FadD28 binding: 15.1; Mtb bLac sens: inactive; Rv3671c inh: inactive

How did Cc1ccccc1CN1CCN(C(=O)c2ccco2)CC1 do in these assays?
UGM FP inh: inactive; Mtb hypoxia inh: inactive; RecA intein inh: inactive; FadD28 binding: inactive; Mtb bLac sens: inactive; Rv3671c inh: inactive

How did O=C(O)c1cc2cc(S(=O)(=O)O)ccc2cc1O do in these assays?
Mtb hypoxia inh: inactive; FadD28 binding: inactive

How did COc1ccc(Cn2c3ccc(OC)cc3c3nc4ccccc4nc32)cc1 do in these assays?
UGM FP inh: inactive; Mtb hypoxia inh: inactive; RecA intein inh: inactive; FadD28 binding: inactive; Mtb bLac sens: inactive; Rv3671c inh: inactive

What do the screens show for `Cc1ccc(NC2=C(Cl)C(=O)c3ccccc3C2=O)cc1`?
UGM FP inh: inactive; Mtb hypoxia inh: inactive; RecA intein inh: inactive; FadD28 binding: inactive; Mtb bLac sens: inactive; Rv3671c inh: inactive

What do the screens show for `CC(=O)Nc1cccc(NC(=O)CSc2ncc(C(=O)Nc3ccc(F)cc3)c(=O)n2C)c1`?
UGM FP inh: inactive; Mtb hypoxia inh: inactive; RecA intein inh: inactive; FadD28 binding: inactive; Mtb bLac sens: inactive; Rv3671c inh: inactive

How did C[C@H](CO)N1C[C@H](C)[C@@H](CN(C)C(=O)NC2CCCCC2)Oc2ccc(NS(=O)(=O)c3ccccc3)cc2C1=O do in these assays?
UGM FP inh: inactive; Mtb hypoxia inh: inactive; FadD28 binding: inactive; Mtb bLac sens: inactive; Rv3671c inh: inactive

Results for Cc1nnc(N/N=C/c2cccc(OCc3ccc(Cl)c(Cl)c3)c2)n1N ?
UGM FP inh: inactive; RecA intein inh: 74; FadD28 binding: inactive; Mtb bLac sens: inactive; Rv3671c inh: inactive

What do the screens show for `NC1=NC(=O)/C(=C\c2ccc(O)c([N+](=O)[O-])c2)S1`?
UGM FP inh: inactive; Mtb hypoxia inh: 56; RecA intein inh: inactive; FadD28 binding: inactive; Mtb bLac sens: inactive; Rv3671c inh: inactive

What do the screens show for `CN1C(=O)N(C)c2cccc3cccc1c23`?
UGM FP inh: inactive; Mtb hypoxia inh: inactive; RecA intein inh: inactive; FadD28 binding: inactive; Mtb bLac sens: inactive; Rv3671c inh: inactive

How did Cc1cccc(NC(=O)Cn2c(=O)oc3cc(S(=O)(=O)N4CCCC4)ccc32)n1 do in these assays?
UGM FP inh: inactive; Mtb hypoxia inh: inactive; RecA intein inh: inactive; FadD28 binding: 14; Mtb bLac sens: inactive; Rv3671c inh: inactive

What do the screens show for `Cn1nc([N+](=O)[O-])c(C(C#N)c2ccccn2)c(Cl)c1=O` (stereo not drawn)?
UGM FP inh: inactive; Mtb hypoxia inh: inactive; RecA intein inh: 46.1; FadD28 binding: inactive; Mtb bLac sens: inactive; Rv3671c inh: inactive

How did O=C1CC(=O)N(c2cccc(C(F)(F)F)c2)C(=O)N1 do in these assays?
UGM FP inh: inactive; Mtb hypoxia inh: inactive; RecA intein inh: inactive; FadD28 binding: inactive; Mtb bLac sens: inactive; Rv3671c inh: inactive

Results for CC(c1ccc(O)cc1)(c1ccc(O)cc1)c1ccc(CCBr)cc1 ?
UGM FP inh: inactive; RecA intein inh: 31; FadD28 binding: inactive; Mtb bLac sens: inactive; Rv3671c inh: inactive

Results for Cn1cc(/C=C2\SC(=S)N(NC(=O)c3ccccc3)C2=O)c2ccccc21 ?
UGM FP inh: inactive; Mtb hypoxia inh: inactive; RecA intein inh: inactive; FadD28 binding: inactive; Mtb bLac sens: inactive; Rv3671c inh: inactive

What do the screens show for `Nc1cccc2c(O)cc(S(=O)(=O)O)cc12`?
Mtb hypoxia inh: inactive; FadD28 binding: 36.0

Results for O=C1OCCC1=COCCOC=C1CCOC1=O ?
FadD28 binding: inactive

Results for Cc1nc([N+](=O)[O-])c(Sc2nc3ccccc3[nH]2)n1Cc1ccccc1 ?
UGM FP inh: inactive; Mtb hypoxia inh: inactive; RecA intein inh: 38; FadD28 binding: inactive; Mtb bLac sens: inactive; Rv3671c inh: inactive

Screens as filed in PubChem.
